Measured values taken from article PMC8384837, “Expanding the binding specificity for RNA recognition by a PUF domain”.

Tests used:
Test in all cases: yeast three-hybrid, YBZ-1, SC-Leu-His + 0.5 mM 3-AT, 4 days
Settings in all cases: tags: N-Gal4 AD-HA kept; label: inside an RPR1-promoter hybrid RNA with tandem MS2 sites; ssRNA
PUM1 PUF domain R4-PFV = PUM1 PUF domain R4-PFV (Homo sapiens, UniProt Q14671 828-1176, N971P;H972F;Q975V)
How it was run: (§1)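 A centromeric plasmid in strain YBZ-1 co-expressed Pumilio-1 PUF domain libraries, randomized at the three base-contacting residues of each repeat, with matching RNA elements; the strain carries a LexA–MS2 coat fusion and a HIS3 reporter. After four days on SC-Leu (input) or SC-Leu-His + 0.5 mM 3-AT (selection), the repeat regions were PCR-amplified and Illumina-sequenced. The interaction score is the log change in variant frequency from input to selection, using log2 and a pseudocount of 1 where absent.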

PUM1 PUF domain R1-YMR = PUM1 PUF domain R1-YMR (Homo sapiens, UniProt Q14671 828-1176, S863Y;R864M;Q867R)
PUM1 PUF domain R1-YMR, sequence (Q14671 828-1176 S863Y/R864M/Q867R): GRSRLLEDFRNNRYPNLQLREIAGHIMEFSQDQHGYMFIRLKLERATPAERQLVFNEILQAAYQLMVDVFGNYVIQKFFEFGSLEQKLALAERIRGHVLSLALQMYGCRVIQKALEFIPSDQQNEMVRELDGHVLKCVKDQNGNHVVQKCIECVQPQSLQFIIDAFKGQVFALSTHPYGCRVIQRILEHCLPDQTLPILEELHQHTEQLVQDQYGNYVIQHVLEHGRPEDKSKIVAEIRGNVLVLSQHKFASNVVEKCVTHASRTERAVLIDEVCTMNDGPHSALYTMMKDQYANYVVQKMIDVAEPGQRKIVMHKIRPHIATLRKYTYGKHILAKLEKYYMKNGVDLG
How it was run: as §1

PUM1 PUF domain R5-GMR = PUM1 PUF domain R5-GMR (Homo sapiens, UniProt Q14671 828-1176, C1007G;R1008M;Q1011R)
PUM1 PUF domain R5-GMR, sequence (Q14671 828-1176 C1007G/R1008M/Q1011R): as the sequence (Q14671 828-1176 S863Y/R864M/Q867R) above, with Y36S, M37R, R40Q, C180G, R181M, Q184R counted along it
How it was run: as §1

PUM1 PUF domain R3-SGE = PUM1 PUF domain R3-SGE (Homo sapiens, UniProt Q14671 828-1176, C935S;R936G;Q939E)
How it was run: as §1

PUM1 PUF domain R3-RVA = PUM1 PUF domain R3-RVA (Homo sapiens, UniProt Q14671 828-1176, C935R;R936V;Q939A)
How it was run: as §1

PUM1 PUF domain R8-KHW = PUM1 PUF domain R8-KHW (Homo sapiens, UniProt Q14671 828-1176, N1122K;Y1123H;Q1126W)
How it was run: as §1

PUM1 PUF domain R3-APA = PUM1 PUF domain R3-APA (Homo sapiens, UniProt Q14671 828-1176, C935A;R936P;Q939A)
How it was run: as §1

PUM1 PUF domain R5-IYG = PUM1 PUF domain R5-IYG (Homo sapiens, UniProt Q14671 828-1176, C1007I;R1008Y;Q1011G)
How it was run: as §1

PUM1 PUF domain R4-GRN = PUM1 PUF domain R4-GRN (Homo sapiens, UniProt Q14671 828-1176, N971G;H972R;Q975N)
How it was run: as §1

PUM1 PUF domain R4-APF = PUM1 PUF domain R4-APF (Homo sapiens, UniProt Q14671 828-1176, N971A;H972P;Q975F)
How it was run: as §1

PUM1 PUF domain R3-VYW = PUM1 PUF domain R3-VYW (Homo sapiens, UniProt Q14671 828-1176, C935V;R936Y;Q939W)
How it was run: as §1

PUM1 PUF domain R5-FRM = PUM1 PUF domain R5-FRM (Homo sapiens, UniProt Q14671 828-1176, C1007F;Q1011M)
How it was run: as §1

PUM1 PUF domain R8-TYK = PUM1 PUF domain R8-TYK (Homo sapiens, UniProt Q14671 828-1176, N1122T;Q1126K)
PUM1 PUF domain R8-TYK, sequence (Q14671 828-1176 N1122T/Q1126K): as the sequence (Q14671 828-1176 S863Y/R864M/Q867R) above, with Y36S, M37R, R40Q, N295T, Q299K counted along it
How it was run: as §1

PUM1 PUF domain R3-RRW = PUM1 PUF domain R3-RRW (Homo sapiens, UniProt Q14671 828-1176, C935R;Q939W)
How it was run: as §1

PUM1 PUF domain R3-EFA = PUM1 PUF domain R3-EFA (Homo sapiens, UniProt Q14671 828-1176, C935E;R936F;Q939A)
How it was run: as §1

PUM1 PUF domain R3-TSR = PUM1 PUF domain R3-TSR (Homo sapiens, UniProt Q14671 828-1176, C935T;R936S;Q939R)
How it was run: as §1

PUM1 PUF domain R7-RKL = PUM1 PUF domain R7-RKL (Homo sapiens, UniProt Q14671 828-1176, S1079R;N1080K;E1083L)
How it was run: as §1

PUM1 PUF domain R7-KRL = PUM1 PUF domain R7-KRL (Homo sapiens, UniProt Q14671 828-1176, S1079K;N1080R;E1083L)
How it was run: as §1

PUM1 PUF domain R6-DFE = target: T1, PUM1 PUF domain R6-DFE (Homo sapiens, UniProt Q14671 828-1176, N1043D;Y1044F;Q1047E)
T1 sequence: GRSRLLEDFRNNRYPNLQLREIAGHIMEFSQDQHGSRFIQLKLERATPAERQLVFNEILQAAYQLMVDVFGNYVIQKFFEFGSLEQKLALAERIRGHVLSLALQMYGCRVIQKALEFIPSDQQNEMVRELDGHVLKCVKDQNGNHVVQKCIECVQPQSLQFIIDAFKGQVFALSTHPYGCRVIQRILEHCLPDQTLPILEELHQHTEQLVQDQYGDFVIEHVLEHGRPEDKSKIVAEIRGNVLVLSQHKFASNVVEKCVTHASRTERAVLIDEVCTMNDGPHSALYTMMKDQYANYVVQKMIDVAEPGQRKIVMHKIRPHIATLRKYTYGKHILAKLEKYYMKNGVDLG
How it was run: as §1

PUM1 PUF domain R2-GWF = PUM1 PUF domain R2-GWF (Homo sapiens, UniProt Q14671 828-1176, N899G;Y900W;Q903F)
How it was run: as §1

PUM1 PUF domain R4-PFV, sequence (Q14671 828-1176 N971P/H972F/Q975V): as the sequence (Q14671 828-1176 S863Y/R864M/Q867R) above, with Y36S, M37R, R40Q, N144P, H145F, Q148V counted along it

GGCUAGAACUAGUGGAUCCCCCGGCGCCCGGCGGCUCGAGCCCGGGUAAGUGUACAUAGUCUGCAUGCCGCCGGGCGCCAUGCCUGCAGGUCGACUCUAGAAAACAUG
binding signal (PUM1 PUF domain R4-PFV): 5.7 log2 enrichment (interaction score)

GGCUAGAACUAGUGGAUCCCCCGGCGCCCGGCGGCUCGAGCCCGGGUAAGUGUAAAUUGUCUGCAUGCCGCCGGGCGCCAUGCCUGCAGGUCGACUCUAGAAAACAUG
binding signal (PUM1 PUF domain R1-YMR): 4.12 log2 enrichment (interaction score)

GGCUAGAACUAGUGGAUCCCCCGGCGCCCGGCGGCUCGAGCCCGGGUAAGUGUUAAUAGUCUGCAUGCCGCCGGGCGCCAUGCCUGCAGGUCGACUCUAGAAAACAUG
binding signal (PUM1 PUF domain R5-GMR): 1.23 log2 enrichment (interaction score)

GGCUAGAACUAGUGGAUCCCCCGGCGCCCGGCGGCUCGAGCCCGGGUAAGUGUAAAUCGUCUGCAUGCCGCCGGGCGCCAUGCCUGCAGGUCGACUCUAGAAAACAUG
binding signal (PUM1 PUF domain R1-YMR): 6.92 log2 enrichment (interaction score)

GGCUAGAACUAGUGGAUCCCCCGGCGCCCGGCGGCUCGAGCCCGGGUAAGUGUAAGUAGUCUGCAUGCCGCCGGGCGCCAUGCCUGCAGGUCGACUCUAGAAAACAUG
binding signal (PUM1 PUF domain R3-SGE): 4.96 log2 enrichment (interaction score) | binding signal (PUM1 PUF domain R3-RVA): 0.81 log2 enrichment (interaction score)

GGCUAGAACUAGUGGAUCCCCCGGCGCCCGGCGGCUCGAGCCCGGGUAAGUGUAAAUAGUCUGCAUGCCGCCGGGCGCCAUGCCUGCAGGUCGACUCUAGAAAACAUG
binding signal (PUM1 PUF domain R8-KHW): 3.88 log2 enrichment (interaction score) | binding signal (PUM1 PUF domain R4-PFV): 6.08 log2 enrichment (interaction score) | binding signal (PUM1 PUF domain R1-YMR): 2.85 log2 enrichment (interaction score) | binding signal (PUM1 PUF domain R3-APA): 2.14 log2 enrichment (interaction score) | binding signal (PUM1 PUF domain R5-IYG): 4.13 log2 enrichment (interaction score) | binding signal (PUM1 PUF domain R4-GRN): 2.76 log2 enrichment (interaction score) | binding signal (PUM1 PUF domain R4-APF): 3.52 log2 enrichment (interaction score) | binding signal (PUM1 PUF domain R3-VYW): 6.32 log2 enrichment (interaction score) | binding signal (PUM1 PUF domain R5-FRM): 3.16 log2 enrichment (interaction score) | binding signal (PUM1 PUF domain R5-GMR): 0.88 log2 enrichment (interaction score) | binding signal (PUM1 PUF domain R8-TYK): 2.62 log2 enrichment (interaction score)

GGCUAGAACUAGUGGAUCCCCCGGCGCCCGGCGGCUCGAGCCCGGGUAAGUGUAAUUAGUCUGCAUGCCGCCGGGCGCCAUGCCUGCAGGUCGACUCUAGAAAACAUG
binding signal (PUM1 PUF domain R3-RRW): 3.94 log2 enrichment (interaction score) | binding signal (PUM1 PUF domain R3-EFA): 3.24 log2 enrichment (interaction score) | binding signal (PUM1 PUF domain R3-TSR): 2.25 log2 enrichment (interaction score) | binding signal (PUM1 PUF domain R3-RVA): 2.31 log2 enrichment (interaction score) | binding signal (PUM1 PUF domain R3-VYW): 4.86 log2 enrichment (interaction score)

GGCUAGAACUAGUGGAUCCCCCGGCGCCCGGCGGCUCGAGCCCGGGUAAGUUUAAAUAGUCUGCAUGCCGCCGGGCGCCAUGCCUGCAGGUCGACUCUAGAAAACAUG
binding signal (PUM1 PUF domain R7-RKL): 4.32 log2 enrichment (interaction score) | binding signal (PUM1 PUF domain R7-KRL): 5.24 log2 enrichment (interaction score)

GGCUAGAACUAGUGGAUCCCCCGGCGCCCGGCGGCUCGAGCCCGGGUAAGCGUAAAUAGUCUGCAUGCCGCCGGGCGCCAUGCCUGCAGGUCGACUCUAGAAAACAUG
binding signal (PUM1 PUF domain R8-KHW): 5.39 log2 enrichment (interaction score) | binding signal (PUM1 PUF domain R8-TYK): 2.07 log2 enrichment (interaction score)

GGCUAGAACUAGUGGAUCCCCCGGCGCCCGGCGGCUCGAGCCCGGGUAAGUGUAUAUAGUCUGCAUGCCGCCGGGCGCCAUGCCUGCAGGUCGACUCUAGAAAACAUG
binding signal (PUM1 PUF domain R4-PFV): 6.87 log2 enrichment (interaction score)

GGCUAGAACUAGUGGAUCCCCCGGCGCCCGGCGGCUCGAGCCCGGGUAAGUGGAAAUAGUCUGCAUGCCGCCGGGCGCCAUGCCUGCAGGUCGACUCUAGAAAACAUG
binding signal (PUM1 PUF domain R6-DFE): 2.5 log2 enrichment (interaction score)

GGCUAGAACUAGUGGAUCCCCCGGCGCCCGGCGGCUCGAGCCCGGGUAAGUCUAAAUAGUCUGCAUGCCGCCGGGCGCCAUGCCUGCAGGUCGACUCUAGAAAACAUG
binding signal (PUM1 PUF domain R7-RKL): 3.94 log2 enrichment (interaction score) | binding signal (PUM1 PUF domain R7-KRL): 5.65 log2 enrichment (interaction score)

GGCUAGAACUAGUGGAUCCCCCGGCGCCCGGCGGCUCGAGCCCGGGUAAGUGUAAAAAGUCUGCAUGCCGCCGGGCGCCAUGCCUGCAGGUCGACUCUAGAAAACAUG
binding signal (PUM1 PUF domain R2-GWF): 3.4 log2 enrichment (interaction score)

GGCUAGAACUAGUGGAUCCCCCGGCGCCCGGCGGCUCGAGCCCGGGUAAGGGUAAAUAGUCUGCAUGCCGCCGGGCGCCAUGCCUGCAGGUCGACUCUAGAAAACAUG
binding signal (PUM1 PUF domain R8-TYK): 3.38 log2 enrichment (interaction score)

GGCUAGAACUAGUGGAUCCCCCGGCGCCCGGCGGCUCGAGCCCGGGUAAGUGUCAAUAGUCUGCAUGCCGCCGGGCGCCAUGCCUGCAGGUCGACUCUAGAAAACAUG
binding signal (PUM1 PUF domain R5-FRM): 2.1 log2 enrichment (interaction score) | binding signal (PUM1 PUF domain R5-GMR): 3.28 log2 enrichment (interaction score)
